Source: PubChem BioAssay (National Center for Advancing Translational Sciences (NCATS))
FLuc counter: firefly luciferase modulation, counter-screen for miR-21 project; P08659; purified FLuc, Km substrates, luminescence inhibition; Potency, µM (highest dose often 57.5 µM), without a hit: at the highest dose activity change, negative = inhibition, actives largely listed as inhibitors; actives 6.9% (n = 360,000); AID 588342;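 also: plate controls were vehicle for no effect and reference inhibitor for full effect; nearly all actives have a fitted effect of over 55% in size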
Target sequence (P08659 whole entry, looked up): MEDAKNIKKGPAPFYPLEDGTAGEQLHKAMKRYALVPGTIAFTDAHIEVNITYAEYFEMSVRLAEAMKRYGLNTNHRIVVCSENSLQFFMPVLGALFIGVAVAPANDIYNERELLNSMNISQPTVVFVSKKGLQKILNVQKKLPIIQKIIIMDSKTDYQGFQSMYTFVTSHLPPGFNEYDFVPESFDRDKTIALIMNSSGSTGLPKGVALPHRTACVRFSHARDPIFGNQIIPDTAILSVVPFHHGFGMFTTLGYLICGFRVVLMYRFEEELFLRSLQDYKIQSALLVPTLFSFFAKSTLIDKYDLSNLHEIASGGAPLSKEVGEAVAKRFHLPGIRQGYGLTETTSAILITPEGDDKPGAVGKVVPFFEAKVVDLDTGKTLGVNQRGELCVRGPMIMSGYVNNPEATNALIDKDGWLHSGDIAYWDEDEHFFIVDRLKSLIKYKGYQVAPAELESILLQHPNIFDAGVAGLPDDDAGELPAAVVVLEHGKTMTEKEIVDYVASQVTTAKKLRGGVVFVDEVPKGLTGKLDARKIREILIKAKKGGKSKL
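Purified P. pyralis luciferase (10nM final) with 10uM D-luciferin and 10uM ATP (Km levels) in 50mM Tris acetate pH 7.5, 10mM Mg acetate, 0.01% Tween-20, 0.05% BSA; qHTS 6-point titration, ~60 µM downward; luminescence read.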
ELG1 genotoxic: induces genotoxicity in HEK293T cells with luciferase-tagged ELG1; AID 504466; Potency, µM (doses to about 46 µM), for the others: at the highest dose activity change, positive = activation, hits mostly activators; HEK293T ELG1-luciferase reporter, luminescence, 16 h; actives 1.3% (n = 330,000); also: % of control where 0% means no effect; nearly all actives have a fitted effect of over 60% in size
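ELG1-luciferase HEK293T cells, 2,000/well; compound pinned in; 16 hr, 37 °C, 5% CO2; ONE-Glo, 30 min RT; luminescence on CCD imager.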
NPC1 prom act: activators of NPC1 promoter; Huh7 NPC1 promoter luciferase reporter, 24 h; actives 2.4% (n = 320,000); Potency, µM (doses to about 9.22 µM), for inactives: at the highest dose activation, most hits filed as activators; also: % of control where 0% means no effect; nearly all actives have a fitted effect of over 60% in size
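Compounds in DMSO were transferred onto Huh7 NPC1-luciferase reporter cells pre-incubated 2 h; after 24 h at 37 °C, Amplite reagent was dispensed and luminescence recorded 10 min later.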
SMN2 splice enh: increases expression of the SMN2 splice variant. AID 1458. Potency, µM (doses to about 46.1 µM), for inactives: at the highest dose activity change, positive = activation, hits mostly activators. HEK293 SMN2-luciferase splicing reporter, luminescence, 30-36 h. actives 2.8% (n = 210,000); also: % of control where 0% means no effect; nearly all actives have a fitted effect of over 55% in size
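qHTS luciferase splicing reporter: luminescence rises when SMN2 exon 7 is included in transfected HEK293 cells. Compound exposure lasted 30-36 h at 37C, with 4.5 mM final sodium butyrate as control, followed by a ONE-Glo read.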
Rab9 promoter act: Rab9 promoter activation | Huh7 Rab9 promoter-luciferase reporter, luminescence, 24 h | Potency, µM (doses to about 9.22 µM), inactives show at the highest dose activation, negative = inhibition, usual class: activators | actives 2.8% (n = 320,000) | AID 485297; also: % of control where 0% means no effect; nearly all actives have a fitted effect of over 60% in size
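Huh7 cells stably carrying Rab9 promoter–luciferase reporter, plated 1500 cells/well, compound added after 2 h and incubated 24 h at 37 °C; luciferase luminescence then read after 10 min with detection reagent.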
Active calls of the source: *; ? = inconclusive; . = no result shown; [ ] = remark or other dose. The list is not random: actives were taken first. Their share in the collection is about 7.5%. Calls follow the shape of the dose curve; as a rule, active = well fitted curve in the direction sought with a large enough effect; inconclusive = small, poorly fitted or top-dose-only effect, or another doubt; inactive = no such curve, though single readings can be large; an effect the other way counts as inactive or inconclusive. Potency is read from the fitted curve at half-maximal effect.

SMILES	FLuc counter	ELG1 genotoxic	NPC1 prom act	SMN2 splice enh	Rab9 promoter act
COc1ccc(C(=O)NCCOc2ccccc2Cl)c(OC)c1OC	15µM*	15µM*	4.5µM*	.	3.2µM*
N=c1oc2ccc(Br)cc2cc1C(=O)NCc1ccc(F)cc1	?	1%	0%	.	-12%
Cc1ccc(N(C(=O)c2snc(C(N)=O)c2N)C(C(=O)NCc2ccccc2)c2ccncc2)c(C)c1 (stereo unspecified)	0%	2%	-4%	.	-1%
Cc1ccc(OCc2ccc(C(=O)N3CCCC3)o2)c([N+](=O)[O-])c1	?	15%	20%	.	18%
O=C(Nc1nccs1)c1sc2cc(Cl)ccc2c1Cl	2.7µM*	13%	3.5µM*	?	4µM*
COc1cccc2cc(-c3nc4ccccc4[nH]3)c(=O)oc12	1.7µM*	?	1.4µM*	.	2.2µM*
COc1ccc(NC(=O)N2CCCC3(CCN(C(=O)c4cccn4C)CC3)C2)cc1	.	.	.	4%	.
CCN(CC)c1ccc2cc(C(=O)NCc3ccc(F)cc3)c(=N)oc2c1	17µM*	-11%	3%	.	0%
CN(CC(=O)Nc1ccccc1Br)C(=O)c1ccccc1-c1nc2ccccc2s1	-4%	-9%	5%	.	2%
COc1cccc(C(=O)C2CN(c3ccccc3)CC2c2ccc(Cl)cc2)c1 (stereo unspecified)	19µM*	-8%	1%	-26%	-6%
Cc1cc(S(=O)(=O)NCc2ccccc2)ccc1OCC(=O)NCc1ccncc1	15µM*	?	2.8µM*	.	3.2µM*
Cc1nc(-c2ccc(Cl)cc2)sc1C1(C)CC(c2cccc(Cl)c2)=NO1 (stereo unspecified)	24µM*	15%	18%	.	3%
CCC1CCCCN1C(=O)CCCOc1ccccc1 (stereo unspecified)	19µM*	13µM*	?	-2%	?
O=C(NCc1ccccc1Cl)C1CCC(=O)N(CC2CCCCC2)C1 (stereo unspecified)	2%	-2%	-6%	.	-7%
CCn1nnc(NC(=O)c2cc3ccccc3o2)n1	15µM*	15µM*	?	32µM*	?
Cc1ccc(-n2c(C)cc(/C=c3/sc4nc5ccccc5n4c3=O)c2C)cc1	1.2µM*	-1%	-22%	-79%	-28%
O=[N+]([O-])c1cccc(N/N=C/c2cccc3ccccc23)c1	19µM*	12%	5%	?	12%
CCc1ccc(NC(=O)c2ccc3c(=O)n4nc(Nc5ccccc5C)sc4nc3c2)cc1	-6%	.	.	.	.
Nc1nc(-c2ccccc2)c(N=Nc2cccnc2)s1	-3%	-5%	0%	-25%	-2%
CC1CCN(C(=O)CSc2nnc(-c3ccco3)o2)CC1	-14%	12%	2%	-7%	-7%
COc1cccc(/C=N/n2c(=O)[nH]c3ccccc32)c1OC	9.5µM*	15%	19%	?	29%
CNC(=O)Nc1cc(NC(=O)NC)cc(C(F)(F)F)c1	-4%	0%	1%	.	-1%
CCCCNc1nc(N)nc(-c2cc(Cl)ccc2O)n1	9.5µM*	?	3.5µM*	6.3µM*	2.8µM*
COc1cc(/C=N/NC(=O)CCn2nnc3ccccc32)ccc1O	15µM*	4%	1%	9%	2%
O=C1C=C(c2ccoc2)N2CCC[C@H]2C1	.	7%	.	.	.
SMILES	FLuc counter	ELG1 genotoxic	NPC1 prom act	SMN2 splice enh	Rab9 promoter act
CCOc1ccc(NS(=O)(=O)c2ccc(C(=O)NCC(c3ccc(OC)cc3)N3CCOCC3)cc2)cc1 (stereo unspecified)	3%	1%	-3%	.	-9%
Cc1c(-c2nc(-c3ccccc3F)no2)nnn1-c1cc(F)ccc1F	0.17µM*	.	.	.	.
CCC(C)(C)NC(=S)Nc1ccc(-c2nc3ccc(C)cc3s2)cc1	2.7µM*	9.2µM*	4.5µM*	28%[1.84 µM]	2.8µM*
COc1cccc(/C=C/C(=O)Nc2ccc(C(=O)Nc3cccc(S(N)(=O)=O)c3)cc2)c1OC	?	-2%	2%	.	8%
COc1ccc(NC(=O)Nc2cc(C)ccc2F)cc1	12µM*	23µM*	3.5µM*	?	2.8µM*
O=C(CS(=O)(=O)c1ccccc1)N1CCc2ccccc21	15µM*	?	4µM*	14µM*	2.5µM*
COc1ccc(C)cc1NC(=O)Nc1cccc(C(=O)O)c1	?	4%	-1%	.	-2%
COc1ccc(/C=C2\Sc3ccc(C(=O)NCC4CCCO4)cc3N(C)C2=O)cc1 (stereo unspecified)	?	1%	2%	.	-4%
Cc1cccc(Nc2nc3c(s2)CCCC3)c1	4.8µM*	?	?	28%[1.84 µM]	3.5µM*
